In PubChem BioAssay AID588397 (National Center for Advancing Translational Sciences (NCATS), 2011):
About 1,000 (77%) of roughly 1,300 compounds were called active. Not shown: some 7% with an inconclusive outcome. The set was probably picked from earlier hits. Some of the results follow. Unmarked numbers belong to inactive results. The call rests on the fitted dose curve; in most records, active means well fitted inhibition curve with a large enough effect; inconclusive means small, poorly fitted or top-dose-only effect; inactive means no such curve, though single readings can be large or run the other way.

Experiment: qHTS of small molecules that selectively kill Giardia lamblia: Hit Validation.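 Further: viability measured as ATP content by luminescence so killing lowers signal; trophozoites exposed to compounds for 48 h anaerobically at 37 °C; nearly all actives have a fitted effect of over 65% in size.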
Settings: Giardia lamblia trophozoite viability, dose-response; series mostly up to 38.3 µM; activity change, negative = killing: at the top concentration
How it was run: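 Anaerobic 48 hrs incubation at 37 deg C of 100 trophozoites/well with test compounds; ATPLite 1-Step luminescence, 15-30 min RT, reports cellular ATP as viability.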
On the % scale 0 is the no-effect control and ±100 the full control effect; potency means the concentration at half of the fitted maximal effect.

SMILES | Potency | activity change, negative = killing
COC(=O)N/N=C/c1ccc([N+](=O)[O-])s1 | 4.1 µM (active) | 
CN(Cc1ccccc1)C(=O)c1ccc(NC(=O)Cc2cccc(NC(=O)C3CCN(C(=O)C4CC4)CC3)c2)cc1 |  | -32%
O=C(Nc1ccc(-c2cn3ccccc3n2)cc1)c1ccco1 | 8.18 µM (active) | 
CCOC(=O)c1c(NC(=O)CS(=O)(=O)c2cn(CC)c3ccccc23)sc2c1CCCCC2 |  | 1.17%
O=C(Nc1nnc(SCC(=O)N2CCOCC2)s1)c1ccccc1Cl | 5.79 µM (active) | 
[O-][n+]1c2ccccc2c2n1CCN=C2c1ccc(Cl)cc1 | 0.29 µM (active) | 
O=C(COc1cccnc1[N+](=O)[O-])NCc1cccs1 | 8.18 µM (active) | 
COc1cc(/C=C/c2ccc3cccc(OC)c3n2)c(O)c([N+](=O)[O-])c1 | 1.63 µM (active) | 
COc1ccc(-n2nc([N+](=O)[O-])c(=NCCc3ccc(Cl)cc3)n2O)cc1 | 1.45 µM (active) | 
Cc1cccc(NC(=O)N2CCN(Cc3ccc4c(c3)OCO4)CC2)c1C |  | -17.8%
Cc1cnc([N+](=O)[O-])n1CCOC(=O)NC(=O)c1c(F)cccc1F | 1.3 µM (active) | 
N#C/C(=C(/O)c1ccc([N+](=O)[O-])o1)c1nc2ccccc2[nH]1 | 0.326 µM (active) | 
CC(C)C(=O)N1CCN(c2ccccc2NC(=O)c2ccc([N+](=O)[O-])o2)CC1 | 1.16 µM (active) | 
O=C(O)C1CCN(c2ccc([N+](=O)[O-])cc2[N+](=O)[O-])CC1 | 1.16 µM (active) | 
N#Cc1c(NC(=O)c2ccc([N+](=O)[O-])o2)sc2c1CCC2 | 0.365 µM (active) | 
O=C(c1ccc([N+](=O)[O-])o1)N1CCCCCC1 | 3.65 µM (active) | 
Cc1cc(NC(=O)c2ccc(C(C)(C)C)cc2)no1 | 6.5 µM (active) | 
CN=c1scc(-c2ccccc2F)n1/N=C(\C)c1cccnc1 | 4.1 µM (active) | 
O=C(Nc1ccc(-c2cn3ccsc3n2)cc1)C1CC1 | 3.26 µM (active) | 
CCCCC(CC)C(=O)Nc1ncc([N+](=O)[O-])s1 (stereo not drawn) | 0.23 µM (active) | 
O=C1c2ccccc2C(=O)C1c1cc2ccccc2cn1 | 1.45 µM (active) | 
CCC(=O)Nc1nc(-c2cc([N+](=O)[O-])cs2)cs1 | 1.3 µM (active) | 

SMILES | Potency | activity change, negative = killing
Cn1ccsc1=NC(=O)c1ccc([N+](=O)[O-])o1 | 0.206 µM (active) | 
Cc1c(Nc2nc3ccccc3n3cnnc23)cccc1[N+](=O)[O-] | 9.18 µM (active) | 
Cc1ncc([N+](=O)[O-])n1CCOC(=O)c1ccccc1 | 1.03 µM (active) | 
Cc1ccc(OCC(=O)c2cc(C)n(-c3ccccc3)c2C)c([N+](=O)[O-])n1 | 0.516 µM (active) | 
CC1CC(C)CN(C(=O)/C=C/c2ccc([N+](=O)[O-])s2)C1 (stereo not drawn) | 4.6 µM (active) | 
CCOc1ccc(-n2c(C)c(C(C)=O)c3cc(O)ccc32)cc1 |  | 5.94%
CCN(CC)/[N+]([O-])=N/Oc1ccc([N+](=O)[O-])cc1[N+](=O)[O-] | 4.1 µM (active) | 
Cn1nc(-c2ccc(Cl)cc2)nc2c(=O)n(C)c(=O)nc1-2 | 0.13 µM (active) | 
CC(C)Cn1[nH]c2c3c(ccc2c1=O)C(=O)c1ccccc1C3=O | 1.45 µM (active) | 
CC(=O)N1CCc2c(sc(NC(=O)c3ccc([N+](=O)[O-])o3)c2C#N)C1 | 1.16 µM (active) | 
Cc1ccccc1/C=N/Nc1ccnc2cc(Cl)ccc12 | 0.326 µM (active) | 
COc1ccc(-n2nc([N+](=O)[O-])c(=NCc3ccc4c(c3)OCO4)n2O)cc1 | 14.5 µM (active) | 
COc1ccc(-c2nnc(NC(=O)c3ccc([N+](=O)[O-])o3)o2)c(OC)c1 | 2.05 µM (active) | 
COc1ccc(-c2nc3c(=O)n(C)c(=O)nc-3n(C)n2)cc1 | 0.163 µM (active) | 
Cc1ccc(Nc2nc(=O)c3cc([N+](=O)[O-])ccc3s2)cc1 | 7.29 µM (active) | 
Cc1ccc(C2=NCCn3c2c2ccccc2[n+]3[O-])cc1 | 0.146 µM (active) | 
CC(C)(C)[C@H](N)C(=O)N[C@H]1CCC2C3CC=C4C[C@@H](O)CC[C@]4(C)C3CC[C@@]21C (stereo partly drawn) | 2.9 µM (active) | 
O=[N+]([O-])c1ccc2nc(-c3ccc(OC(F)F)cc3)cn2c1 | 2.31 µM (active) | 
O=C(Nc1ccc(N2CCCC2)c(Cl)c1)c1ccc([N+](=O)[O-])o1 | 1.83 µM (active) | 
O=[N+]([O-])c1cc2cccnc2c2ncccc12 | 1.83 µM (active) | 
CC(CC(=O)Nc1ncc([N+](=O)[O-])s1)c1ccccc1 (stereo not drawn) | 0.206 µM (active) | 
COc1cc(SC)ccc1C(=O)Nc1nc2ccccc2[nH]1 | 0.146 µM (active) | 

SMILES | Potency | activity change, negative = killing
O=c1sc(N2CCN(c3ccc(F)cc3)CC2)nc2ccsc12 |  | -23.9%
C/C(=N\NC(=O)COc1ccc(C)cc1Br)c1cc([N+](=O)[O-])cs1 | 1.63 µM (active) | 
O=C(Nc1cccc(Cl)c1N1CCOCC1)c1ccc([N+](=O)[O-])o1 | 1.3 µM (active) | 
Cc1cc(C)cc(NC(=O)Cn2c(=O)oc3cc(S(=O)(=O)N4CCC(C)CC4)ccc32)c1 |  | -17.3%
CCc1ccc(C(=O)Nc2nc3ccccc3[nH]2)cc1 | 0.46 µM (active) | 
CC(=O)Nc1ccc(S(=O)(=O)N(CCc2ccccc2)CC(=O)N/N=C/c2ccc(C(=O)O)cc2)cc1 |  | -25.4%
O=c1c([N+](=O)[O-])cc(C(F)(F)F)cn1Cc1c(Cl)cccc1Cl | 1.3 µM (active) | 
CCn1c(=O)n(CC)c2cc(N)ccc21 |  | 16.7%
COc1cccc(NC(=O)COc2cccnc2[N+](=O)[O-])c1 | 4.6 µM (active) | 
O=C(COc1cccnc1[N+](=O)[O-])Nc1ccc2c(c1)CCC2 | 16.3 µM (active) | 
CN1CCN(c2ccc(NC(=O)c3ccc4c(c3)OCCO4)cc2Cl)CC1 | 5.16 µM (active) | 
COC(=O)Nc1nc2ccc(SC(C)C)cc2[nH]1 | 0.365 µM (active) | 
CC1CC(C)C(=O)C(C(CC2CC(=O)NC(=O)C2)OC(=O)CC(=O)c2ccccc2)C1 (stereo not drawn) | 0.13 µM (active) | 
Cc1ccc(C(=O)NC(=O)OCCn2c(C)cnc2[N+](=O)[O-])cc1 | 0.183 µM (active) | 
CC(=O)N(/N=C/c1ccc([N+](=O)[O-])o1)c1nc2ccccc2c(=O)n1-c1ccccc1 | 1.03 µM (active) | 
Cc1cnc([N+](=O)[O-])n1CCOC(=O)NC(=O)c1ccccc1 | 0.918 µM (active) | 
O=C(c1ccc([N+](=O)[O-])o1)N1CCOCC1 | 1.83 µM (active) | 
Cc1cc([N+](=O)[O-])nn1Cc1ccc(F)cc1 | 2.9 µM (active) | 
NC(=S)NN=C1CCCCCCCC1 | 23.1 µM (active) | 
c1ccc2nc3c(cc2c1)CCCC3 | 10.3 µM (active) | 
NC(=O)c1c(NC(=O)c2ccc([N+](=O)[O-])o2)sc2c1CCCC2 | 0.65 µM (active) | 
COc1ccc(Cc2noc(CN(C)Cc3ccc(-n4cccn4)cc3)n2)cc1OC |  | -6.65%

SMILES | Potency | activity change, negative = killing
CCOC(=O)C1CCN(c2ccc([N+](=O)[O-])c(C(C)=O)c2)CC1 | 2.31 µM (active) | 
CN(C)c1ccc2nsnc2c1[N+](=O)[O-] | 3.65 µM (active) | 
Nc1nonc1OCCN1CCN(c2ccc([N+](=O)[O-])c3cccnc23)CC1 | 1.83 µM (active) | 
COc1ccc(-n2nc([N+](=O)[O-])c(=NCCc3ccccc3)n2O)cc1 | 1.16 µM (active) | 
NC(=O)c1ccc(NC(=O)COc2ccc([N+](=O)[O-])cc2Cl)cc1 | 1.16 µM (active) | 
O=C(N/N=C/c1ccc([N+](=O)[O-])s1)C(O)c1ccccc1 (stereo not drawn) | 2.9 µM (active) | 
O=[N+]([O-])c1ccc(CSc2nnc(-c3cnccn3)o2)cc1 | 2.31 µM (active) | 
O=C(Nc1ccc(N2CCOCC2)c(Cl)c1)c1ccc([N+](=O)[O-])o1 | 0.729 µM (active) | 
O=C(COc1cccnc1[N+](=O)[O-])Nc1ccc(F)cc1 | 5.79 µM (active) | 
Cc1cc(C(=O)COc2cccnc2[N+](=O)[O-])c(C)n1Cc1ccco1 | 0.65 µM (active) | 
COc1ccc(C2CC(c3ccccc3)Nc3ncnn32)cc1 (stereo not drawn) |  | -23.7%
Cc1cc(C(=O)COc2cccnc2[N+](=O)[O-])c(C)n1-c1ccccc1 | 0.365 µM (active) | 
Cc1cccc(NC(=O)c2ccc([N+](=O)[O-])s2)c1C | 3.26 µM (active) | 
CC1S/C(=C(\C#N)C(N)=O)N(c2ccc(F)cc2)C1=O (stereo not drawn) |  | 1.62%
COc1ccc(CNC(=O)COc2cccnc2[N+](=O)[O-])cc1OC | 11.6 µM (active) | 
Cc1ncc([N+](=O)[O-])n1CCOC(=O)Nc1ccc([N+](=O)[O-])cc1 | 0.146 µM (active) | 
CCOC(=O)C1=C(C)NC(=O)NC1c1ccc([N+](=O)[O-])o1 (stereo not drawn) | 1.16 µM (active) | 
COCCn1c(C)cc(/C=C2/SC(=O)N(C(C)C(=O)OC)C2=O)c1C (stereo not drawn) | 5.79 µM (active) | 
O=c1cc[nH]c2ccc([N+](=O)[O-])cc12 | 4.1 µM (active) | 
CC(=O)N1CCN(c2ccc(S(C)(=O)=O)cc2[N+](=O)[O-])CC1 | 1.03 µM (active) | 
O=C(COc1cccnc1[N+](=O)[O-])c1c[nH]c2ccccc12 | 5.16 µM (active) | 
COc1ccc(C(=O)COC(=O)c2ccccc2NS(=O)(=O)c2ccc(O)c([N+](=O)[O-])c2)cc1 | 1.45 µM (active) | 
